Rows were chosen to be rich in hits. Some 4.8% of all compounds tested hit in one or more screens of this group.
ssDAF12 agonist: activators of S. stercoralis DAF-12 nuclear receptor. 370,000 compounds, 1% hits. AID 652126. activation, % at 6.8 µM. HEK293 ssDAF-12/GRIP1 lit1-tk-luc reporter, luminescence; % of 3 µM dafachronic acid response;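 active = activation above the mean over all tested compounds plus 3 SD, cut at about 0.9% in these data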
DAX1 inh-1: inhibits human nuclear receptor DAX1. HEK293 Gal4-DAX1 luciferase reporter, luminescence. 340,000 compounds, 0.99% hits. inhibition, % at 6.75 µM. P51843;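 active = inhibition above the mean over all tested compounds plus 3 SD, cut at about 4.2% in these data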;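 also: inhibition shows as a rise in luminescence from relieved DAX1 repression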
Target sequence (P51843 207-470 limits assumed): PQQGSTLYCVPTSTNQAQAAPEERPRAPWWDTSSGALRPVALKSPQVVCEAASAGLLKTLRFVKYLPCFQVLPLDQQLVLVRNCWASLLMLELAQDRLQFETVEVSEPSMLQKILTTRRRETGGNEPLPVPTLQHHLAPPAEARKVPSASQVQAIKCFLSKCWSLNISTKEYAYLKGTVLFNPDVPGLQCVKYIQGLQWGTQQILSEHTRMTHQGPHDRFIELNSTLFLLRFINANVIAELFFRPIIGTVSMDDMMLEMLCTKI
DAX1 inh-2: DAX1 (NR0B1) inhibition, primary screen. 370,000 compounds, 1.1% hits. HEK293T StAR-luciferase reporter, SF-1/DAX-1 repression relief. AID 652010. inhibition, % at 6.8 µM;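 active = inhibition above the mean over all tested compounds plus 3 SD, cut at about 3.6% in these data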;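 also: higher inhibition means more luminescence from relief of DAX-1 repression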
SMARCA2 act: increases SMARCA2 function in MMTV reporter cells; 370,000 compounds, 1% hits; AID 652017; activation, % at 9.1 µM; MG213 cells, MMTV-luciferase reporter, dexamethasone, overnight; in the data active = activation above about 7.8%
hgDAF12 agonist: hgDAF-12 agonism, primary luciferase screen; AID 687014; HEK293 GAL4-hgDAF12 UAS-luciferase reporter, agonist luminescence; normalized to butyrate control; 370,000 compounds, 1.8% hits; activation, % at 6.8 µM;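 active = activation above a cutoff set at the mean of all screened compounds plus 3 SD, cut at about 10% in these data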
hcDAF-12 act: H. contortus DAF-12 activation, primary screen; HEK293 hcDAF-12 lit1-tk-luc reporter, luminescence; 0% DMSO, 100% Δ7-dafachronic acid; activation, % at 6.8 µM; 370,000 compounds, 1.4% hits;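 active = activation above the mean of all tested compounds plus 3 SD, cut at about 5.5% in these data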
Each line names hits and unclear results; the compound was inactive in the other large screens.

CC(Sc1nnc(NC2CC2)s1)C(=O)Nc1ccc(N2CCOCC2)cc1 (stereo not drawn)	none
COc1ccc(OC(=O)Nc2ccccc2)cc1	DAX1 inh-2 3.9
Cc1ccc(S(=O)(=O)NC(=O)Nc2c(C)cccc2C)cc1	none
O=C(CNc1ccccc1)Nc1ccc(F)cc1	ssDAF12 agonist 0.9, hgDAF12 agonist 11
COc1ccc(Nc2oc(-c3ccc(Cl)cc3)nc2C#N)cc1	hgDAF12 agonist 11
O=C(NCCc1ccccc1)c1ccccc1NC(=O)C1CCCO1 (stereo not drawn)	DAX1 inh-2 4.3, hgDAF12 agonist 10.8, hcDAF-12 act 5.6
Cc1ccc2c(c1)C(=O)N1c3cc(C)c(C)cc3NC(=O)C1C(=O)N2 (stereo not drawn)	none (no result: DAX1 inh-1)
COc1cccc(CN2CCN(Cc3cc(OC)c(OC)c(OC)c3)CC2)c1OC	ssDAF12 agonist 1.3
CCc1ccc(NC(=O)c2ccc3nc(N)sc3c2)cc1	none
CCOc1cc(C(=O)NCCCNC(=O)c2cc(OCC)c(OCC)c(OCC)c2)cc(OCC)c1OCC	none
Cc1cc(CNC[C@H]2O[C@@H](n3ccc(N)nc3=O)[C@H](O)[C@@H]2O)no1	none
C#CCOCCOCCOCCNc1nc(N2CCN(C(=O)[C@H](CCCCN)n3cc(CN)nn3)CC2)nc(N2CCN(C(=O)[C@H](CCCCN)n3cc([C@@H](N)CC(N)=O)nn3)CC2)n1	none
CC(=O)c1ccc(OCc2cc(C(=O)NC3CCCCC3)no2)cc1	DAX1 inh-2 3.6
CC(=O)c1cc(-c2cccc(CO)c2)c(=O)n2c1CCC2	none (no result: DAX1 inh-1)
CC(C(=O)Nc1cccnc1)C1Sc2ccccc2NC1=O (stereo not drawn)	hcDAF-12 act 6.0
COc1ccc(C2N3CC4(C)CN2CC(C)(C3)C4=O)cc1OC (stereo not drawn)	DAX1 inh-1 5.2
COc1ccc(CCNC(=O)c2ccccc2OCc2c(C)noc2C)cc1	DAX1 inh-2 3.7
CC(=O)c1ccc(OCCCC(=O)Nc2cccc(-c3nn[nH]n3)c2)cc1	none
CC(NC(=O)c1cc2ccccn2n1)c1ccccc1 (stereo not drawn)	none (no result: DAX1 inh-1)
Cc1ccc(Nc2nc(CSc3nnnn3C)cs2)cc1	hgDAF12 agonist 11
COc1ccc(C)cc1NC(=O)C1CCCN(S(=O)(=O)c2ccc3c(c2)CCCN3C(C)=O)C1 (stereo not drawn)	none
CCCCCn1cnc2sc(CC)cc2c1=O	hgDAF12 agonist 12
CC(C)C[C@H]1COc2cc(Br)ccc2S(=O)(=O)N1Cc1cn(Cc2ccco2)nn1	none (no result: DAX1 inh-1)
O=C(COC(=O)C1=Cc2ccccc2OC1)NCc1ccccc1	none
C[N+]1(C)CC2=Cc3ccccc3CC2C1 (stereo not drawn)	DAX1 inh-1 4.8
NC(=O)c1ccccc1N	none
COc1cc(NC(=O)C2(C)CCN2C(C)C)cc(OC)c1OC (stereo not drawn)	none (no result: DAX1 inh-1)
CCOc1cc(C(=O)NCCOC)cc(OCC)c1OCC	ssDAF12 agonist 1.5
CCn1cc(CN2CCN(Cc3ccccc3)C(CCO)C2)c2ccccc21 (stereo not drawn)	DAX1 inh-1 4.2
CC1CC(=O)c2cnc(Nc3cccc(C(F)(F)F)c3)nc2C1 (stereo not drawn)	none
O=C(c1cc(-c2ccc3c(c2)OCO3)on1)N1CCCCC1	hcDAF-12 act 5.8
Cc1ccc(S(=O)(=O)N(C)c2ccc(C(=O)NC3CCCCC3)cc2)cc1	none
CC(=O)c1csc(-c2ccccc2)n1	DAX1 inh-1 5.4
COc1ccc(C)cc1NC(=O)Nc1ccc2c(c1)CCC2	none
CCOC(=O)C(C)n1cnc2c(nnn2-c2cccc(Cl)c2)c1=O (stereo not drawn)	none
C[C@H]1[C@@H](OC(=O)Nc2ccc(C#N)cc2)CC[C@@]23CCCN2C(=O)CCC[C@@H]13	none (no result: DAX1 inh-1, DAX1 inh-2, SMARCA2 act)
Cc1cc2c(SCC(=O)Nc3cccc(O)c3)ncnc2s1	ssDAF12 agonist 1.4, hcDAF-12 act 6.4
COCCOC(=O)CSc1ncccc1-c1nc2cc(C)c(C)cc2[nH]1	none
Cc1cnc(CNC(=O)c2csc([C@@H]3C[C@H](O)[C@@H](CO)O3)n2)cn1	none (no result: DAX1 inh-1)
Cc1c(Br)c(C(=O)N2CCc3ccccc32)nn1C	DAX1 inh-1 4.4
Nc1ccn([C@@H]2O[C@H](C(=O)NCC(F)(F)F)[C@@H](O)[C@H]2O)c(=O)n1	none (no result: DAX1 inh-1)
COc1ccc2cc(C3(C)NC(=O)N(CC(=O)N4CCCCC4)C3=O)ccc2c1 (stereo not drawn)	DAX1 inh-2 4.1
CCOc1ccc(S(=O)(=O)Nc2cc(SCC(=O)O)c(O)c3ccccc23)cc1	ssDAF12 agonist 1.5
Nc1c2c(nc3ccccc13)CCCC2O (stereo not drawn)	none
COC(=O)C[C@H]1CC[C@@H]2[C@@H](COc3ccc(NC(=O)c4ccccc4)cc3C(=O)N2C)O1	none (no result: DAX1 inh-1)
CCc1cc2c(COC(=O)CCNS(=O)(=O)c3cccc(C(F)(F)F)c3)cc(=O)oc2cc1O	none
OCCCn1c(C2CCCN2c2nc(-c3ccc(Cl)cc3)cs2)nc2cc(Cl)c(N3CCCCC3)cc21 (stereo not drawn)	DAX1 inh-1 5.3
Cc1cccc(C(=O)NNC(=O)c2ccccc2C)c1	none
c1ccc2c(c1)Cn1nc(Cc3nc4c(s3)CCCC4)nc1-2	DAX1 inh-1 4.4, hcDAF-12 act 5.7
Cc1ccc2c(c1)N(C(=O)CCC(=O)N1CCC(C(N)=O)CC1)CCO2	ssDAF12 agonist 1.3
CC(NC(=O)C12CC3CC(CC(O)(C3)C1)C2)c1ccccc1 (stereo not drawn)	DAX1 inh-1 5.7
O=C(Nc1ccccc1Cl)c1ccccc1Cl	none
C/C(=N/NC(=O)c1ccc(C)s1)c1cccc(NC(=O)c2ccoc2C)c1	none
COc1cccc(NC(=O)COc2ccccc2)c1	SMARCA2 act 7.8
CC(C)(C)c1ccc(OCCC(=O)Nc2ccc(N3CCOCC3)cc2N2CCOCC2)cc1	DAX1 inh-2 4.0
COC(=O)[C@H](CCSC)NC(=O)Cn1cnc(C(=O)Nc2ccc(C)c(C)c2)n1	hgDAF12 agonist 10.8, hcDAF-12 act 5.7
N#CCc1nc2n(n1)Cc1ccccc1-2	none
N#Cc1ccsc1NC(=O)COC(=O)c1cc(Br)ccc1O	DAX1 inh-1 6.0
Cc1ccc(C(=O)Nc2nnc(COCCO)s2)cc1	ssDAF12 agonist 1.0, hcDAF-12 act 6.0 (no result: DAX1 inh-1)
COc1ccc(C(=O)C[n+]2cc(Br)cc3ccccc32)cc1[N+](=O)[O-]	ssDAF12 agonist 1.0, hcDAF-12 act 5.9
Cc1ccc(Nc2ccc(N3CCN(c4ccc([N+](=O)[O-])cc4)CC3)nn2)cc1	DAX1 inh-1 4.5

Source: PubChem BioAssay (The Scripps Research Institute Molecular Screening Center)
